Among the data in ChEMBL document CHEMBL2218924, “A broad activity screen in support of a chemogenomic map for kinase signalling research and drug discovery” (Biochem J, 2013) are residual activity values, retold here.

For test [1], the target named is RAC-gamma serine/threonine-protein kinase (Homo sapiens) (UniProt Q9Y243). As to conditions: at 10 µM.
Test [2] deals with Protein kinase C alpha type (Homo sapiens) (UniProt P17252). The note with it: at 1 µM.
Test [3] has the same target. As to conditions: at 10 µM.
Test [4] has as its target Protein kinase C beta type (Homo sapiens) (UniProt P05771). As to conditions: at 1 µM.
Test [5] shares this target. As to conditions: at 10 µM.
Test [6] has the same target. As to conditions: at 1 µM. The source holds these as a separate data set.
For test [7] the target is unchanged. As to conditions: at 10 µM. The source holds these as a separate data set.
Test [8] has as its target Protein kinase C gamma type (Homo sapiens) (UniProt P05129). The note with it: at 1 µM.
The target is the same in test [9]. The note with it: at 10 µM.
Test [10] has as its target Protein kinase C delta type (Homo sapiens) (UniProt Q05655). The note with it: at 1 µM.

Chain of Protein kinase C beta type (Homo sapiens) (P05771 2-671 limits assumed): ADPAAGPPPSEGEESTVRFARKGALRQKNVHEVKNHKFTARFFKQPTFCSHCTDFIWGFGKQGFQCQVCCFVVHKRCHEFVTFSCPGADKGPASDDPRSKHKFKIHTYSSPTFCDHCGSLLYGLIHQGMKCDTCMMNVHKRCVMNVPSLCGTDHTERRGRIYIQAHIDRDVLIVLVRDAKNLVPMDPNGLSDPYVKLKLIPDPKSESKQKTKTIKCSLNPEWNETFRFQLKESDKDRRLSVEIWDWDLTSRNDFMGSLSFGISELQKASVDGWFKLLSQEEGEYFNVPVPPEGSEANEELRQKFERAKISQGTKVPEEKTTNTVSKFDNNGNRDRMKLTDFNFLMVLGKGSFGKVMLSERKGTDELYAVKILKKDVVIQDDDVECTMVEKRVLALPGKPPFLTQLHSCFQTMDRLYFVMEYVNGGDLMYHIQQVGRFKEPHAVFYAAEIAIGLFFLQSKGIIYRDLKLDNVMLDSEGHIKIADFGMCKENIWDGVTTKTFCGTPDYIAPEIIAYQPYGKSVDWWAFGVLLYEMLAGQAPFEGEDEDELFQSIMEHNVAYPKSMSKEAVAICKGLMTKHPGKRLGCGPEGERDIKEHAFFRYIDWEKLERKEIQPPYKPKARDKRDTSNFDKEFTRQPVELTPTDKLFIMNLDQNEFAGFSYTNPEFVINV
Chain of Protein kinase C delta type (Homo sapiens) (Q05655 whole entry, looked up): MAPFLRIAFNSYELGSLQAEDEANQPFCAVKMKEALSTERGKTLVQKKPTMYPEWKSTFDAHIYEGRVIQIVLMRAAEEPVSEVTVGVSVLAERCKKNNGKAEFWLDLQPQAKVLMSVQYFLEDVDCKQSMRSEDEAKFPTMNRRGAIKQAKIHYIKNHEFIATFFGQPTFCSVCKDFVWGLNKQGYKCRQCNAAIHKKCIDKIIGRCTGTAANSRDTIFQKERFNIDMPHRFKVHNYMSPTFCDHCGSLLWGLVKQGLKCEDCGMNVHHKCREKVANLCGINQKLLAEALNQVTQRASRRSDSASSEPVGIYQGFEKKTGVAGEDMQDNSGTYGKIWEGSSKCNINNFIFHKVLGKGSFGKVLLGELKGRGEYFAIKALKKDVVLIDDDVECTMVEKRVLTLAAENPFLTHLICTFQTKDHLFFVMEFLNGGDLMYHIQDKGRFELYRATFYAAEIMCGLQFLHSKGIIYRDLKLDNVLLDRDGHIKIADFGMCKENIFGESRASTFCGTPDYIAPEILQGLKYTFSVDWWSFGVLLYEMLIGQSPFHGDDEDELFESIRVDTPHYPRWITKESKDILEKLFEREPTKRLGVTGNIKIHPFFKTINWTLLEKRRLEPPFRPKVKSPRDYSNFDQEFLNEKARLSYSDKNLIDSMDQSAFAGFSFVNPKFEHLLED
Chain of RAC-gamma serine/threonine-protein kinase (Homo sapiens) (Q9Y243 whole entry): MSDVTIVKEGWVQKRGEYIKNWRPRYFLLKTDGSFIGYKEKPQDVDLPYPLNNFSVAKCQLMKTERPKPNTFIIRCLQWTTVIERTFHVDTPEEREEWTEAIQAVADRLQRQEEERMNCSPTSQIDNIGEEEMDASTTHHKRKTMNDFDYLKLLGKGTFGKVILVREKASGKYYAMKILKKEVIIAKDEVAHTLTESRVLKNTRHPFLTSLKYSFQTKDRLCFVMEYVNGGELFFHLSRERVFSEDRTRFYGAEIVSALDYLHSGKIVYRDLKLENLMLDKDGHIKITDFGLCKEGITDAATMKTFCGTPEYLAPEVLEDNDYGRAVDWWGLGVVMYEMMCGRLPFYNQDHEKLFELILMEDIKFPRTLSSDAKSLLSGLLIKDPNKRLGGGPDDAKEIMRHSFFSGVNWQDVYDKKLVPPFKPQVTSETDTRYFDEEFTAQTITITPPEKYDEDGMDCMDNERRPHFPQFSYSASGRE

For orientation: residual activity means the signal under treatment as a percentage of the control signal. `CCn1cnc2c(Nc3cccc(Cl)c3)nc(N[C@@H]3CCCC[C@@H]3N)nc21`: the residual activity in test [1] worked out at 61%; in test [2] it was 89%; in [3] it was 58%; in [4], 98%; in test [5], 85%; in test [6], 99%. For the same molecule, the residual activity was found to be 92% in [7], 81% in [8], 45% in test [9] and 86% in test [10].

In the case of `CC(C)(C)c1cc(C=C(C#N)C#N)cc(Br)c1O`, the residual activity in test [1] worked out at 97%; in [2], 106%; in test [4], 106%; in [5], 97%; in test [6], 108%; in [7], 108%. The residual activity amounted to 98% in test [8], 103% in test [9] and 98% in test [10].

For the molecule `N/C(=N\[N+](=O)[O-])N/N=C\c1ccc(-c2cccc([N+](=O)[O-])c2)o1`, the residual activity in [1] amounted to 77%; in [8], 91%; in test [9] it was 94%.

For `COc1cc(OC)c(/C=C2\C(=O)Nc3ccccc32)c(OC)c1`, the residual activity came to 80% in test [1]; 105% in [4]; 103% in test [5]; 103% in [6]; 101% in [7]; 98% in test [8].

Take `c1cc(-c2cnn3cc(-c4ccc(OCCN5CCCCC5)cc4)cnc23)ccn1`: the residual activity in [4] was found to be 118%; in test [5], 104%.

`O=C1Nc2ccc3ncsc3c2/C1=C/c1c[nH]cn1`: the residual activity in test [1] worked out at 30%; in test [2], 67%; in test [3], 18%; in test [4] it was 55%; in test [5], 12%; in [6], 67%. In addition, the residual activity worked out at 43% in test [7], 69% in [8], 21% in test [9] and 15% in test [10].

With `COc1ccc2c(c[n+](C)c3c4cc5c(cc4ccc23)OCO5)c1OC`, the residual activity in test [1] stood at 63%; in test [2], 110%; in test [3], 100%; in [6], 87%.

Regarding `COC(=O)[C@@]1(O)C[C@H]2O[C@]1(C)n1c3ccccc3c3c4c(c5c6ccccc6n2c5c31)C(=O)NC4`, the residual activity in [1] is 3%; in [2], 19%; in test [3], 0%; in test [4], 53%; in [5], 13%; in test [6] it was 67%. The residual activity came to 18% in [7], 19% in [8], 2% in test [9] and 18% in test [10].

As for `COc1ccc2c(c1)/C(=C/c1cnc[nH]1)C(=O)N2`, the residual activity in test [10] came to 96%.

As to `COc1cc2ncnc(Nc3ccc(OCc4ccccc4)cc3)c2cc1OC`, the residual activity in [1] turned out to be 103%; in [2], 117%; in test [3] it was 114%; in test [4], 123%; in test [5], 106%; in test [6], 105%. Moreover, the residual activity in test [7] came out at 101%; in test [8], 105%; in test [9], 108%; in [10] it was 104%.

`O=c1[nH]c2ccccc2n1C1CCN(Cc2ccc(-c3nc4cc5[nH]cnc5cc4nc3-c3ccccc3)cc2)CC1`: the residual activity is 69% in test [1]; 104% in test [2]; 104% in test [3]; 102% in [4]; 93% in test [5]; 88% in test [6]. The residual activity in test [7] came out at 93%; in test [8], 108%; in [9], 98%; in test [10] it was 107%.

`CC(C)[C@H](CO)Nc1nc(Nc2cccc(Cl)c2)c2ncn(C(C)C)c2n1`: the residual activity is 84% in [1]; 120% in test [6]; 96% in test [7]; 102% in [8]; 101% in test [9].

`O=C1NC(=O)c2c1c1c3ccccc3n3c1c1c2c2ccccc2n1C1CCC3O1`: the residual activity in test [1] was 84%; in test [2], 96%; in [4] it was 95%; in [5] it was 91%; in [8], 92%; in test [9], 96%.

Take `O=C1c2ccccc2-c2nc3nnnn3nc21`: the residual activity amounted to 100% in test [1] and 101% in test [6].

As to `C[S+]([O-])c1ccc(-c2nc(-c3ccc(F)cc3)c(-c3ccncc3)[nH]2)cc1` (configuration not stated), the residual activity in [1] was 75%; in test [2], 107%; in test [3] it was 90%; in test [4] it was 101%; in [5], 70%; in test [6], 104%. In addition, the residual activity in [7] was 75%; in test [8] it was 104%; in test [9] it was 103%; in [10], 105%.

Regarding `CCc1nc(-c2ccc(OC)cc2)[nH]c1-c1ccncc1`, the residual activity is 105% in test [3]; 127% in test [4]; 105% in test [5]; 108% in test [8]; 108% in test [9]; 107% in [10].

As for `O=[N+]([O-])/C=C/c1ccc2c(c1)OCO2`, the residual activity worked out at 106% in test [1]; 111% in [2]; 111% in test [3]; 113% in test [4]; 106% in test [7]; 103% in [8]. Besides, the residual activity was determined as 67% in test [9] and 99% in test [10].
